Here are results for 40 compounds from PubChem BioAssay (Tox21).

Records with an inconclusive call do not appear. Where a call stands in place of a potency, no number is given. Activity calls are given as the source filed them. Calls follow the shape of the dose curve; as a rule, active = well fitted inhibition curve with a large enough effect in the repeat runs; inconclusive = weak or mixed curves; inactive = no such curve, though single readings can be large or run the other way.
Potency is read from the fitted curve at half-maximal effect.

Sequence of Cytochrome P450 2D6 (Homo sapiens) (P10635 whole entry, looked up): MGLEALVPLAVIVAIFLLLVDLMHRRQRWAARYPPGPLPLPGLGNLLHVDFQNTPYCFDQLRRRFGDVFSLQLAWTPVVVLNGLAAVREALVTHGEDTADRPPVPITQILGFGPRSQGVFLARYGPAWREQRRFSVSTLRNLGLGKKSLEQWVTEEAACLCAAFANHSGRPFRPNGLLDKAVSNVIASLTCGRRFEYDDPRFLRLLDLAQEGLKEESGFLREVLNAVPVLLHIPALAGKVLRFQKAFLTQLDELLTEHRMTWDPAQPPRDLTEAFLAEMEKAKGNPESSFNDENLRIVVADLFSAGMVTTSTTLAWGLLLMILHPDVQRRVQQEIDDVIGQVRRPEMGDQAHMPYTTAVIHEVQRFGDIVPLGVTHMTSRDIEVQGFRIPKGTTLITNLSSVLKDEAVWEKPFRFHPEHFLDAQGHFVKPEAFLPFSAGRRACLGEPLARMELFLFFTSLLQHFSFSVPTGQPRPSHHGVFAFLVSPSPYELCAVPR

The experiment addresses Cytochrome P450 2D6 (Homo sapiens) (UniProt P10635). As to the kind of experiment: Cytochrome P450 Family 2 Subfamily D Member 6 (CYP2D6) small molecule antagonists: luciferase reporter qHTS assay (AID 1671196). Also: nearly all actives have a fitted effect of over 50% in size. To be noted: P450-Glo CYP2D6 enzyme assay, luciferin luminescence, 1 h; series mostly up to 115 µM. An excerpt:
U.S. Tox21 Program National Center for Advancing Translational Sciences [NCATS] U.S. Environmental Protection Agency [EPA] National Institutes of Environmental Health Sciences [NIEHS] National Toxicology Program [NTP] U.S. Food and Drug Administration [FDA] Tox21 Assay Overview: Cytochrome P450 (CYP) enzymes are membrane-bound hemeproteins that play a key role in metabolism of drugs and xenobiotics. Evaluation of the effect of chemicals on CYP isozymes is useful to minimize the adverse drug reactions and toxicities in drug development process. Tox21 chemicals were tested for their effect on CYP enzyme activities by using P450-Glo (TM) screening systems (Promega Corporation, Madison, WI). These systems provide a luminescent method containing proluciferin substrates and are converted to luciferin products by CYP isozymes. The luciferin products formed are detected with a luciferin detection reagent, and the amount of light produced is proportional to CYP activity. P450-Glo (TM) CYP2D6 screening system (Catalog. No. V9890) was used to detect the compounds that interfere in CYP2D6 activity.
Tox21 Assay Protocol Summary: Two ul of enzyme-substrate mix was dispensed into medium binding white/solid 1536-well plates (Greiner Bio-One North America Inc., Monroe, NC) using a BioRaptr Flying Reagent Dispenser (FRD, Beckman Coulter, Brea, CA). […] The assay plates were incubated at room temperature for 10 min. Then 2 ul of NADPH regeneration solution was added to each well of the assay plates using an FRD and incubated at room temperature for 1 h. The reaction was stopped by adding 4 ul of detection reagent using an FRD and after 20 min incubation at room temperature the luminescence signal was measured using a ViewLux plate reader (Perkin Elmer, Shelton, CT). Data were expressed as relative luminescence units.
A general note: Reporter assays use an easily measured gene product as a stand-in for the process of interest.
`CCOC(=O)CC(=O)C(=O)OCC`: the Potency result was “inactive”.

On to `O=C(CCCCCCC(=O)Nc1ccccc1)NO`, for which the Potency was 5.49 µM (active).

On to `C=CC(=C)CCCC(C)(C)OC(C)=O`, for which the Potency entry is “inactive”.

As to `CCn1nc(C)c2c1C(=O)NCC(c1ccc(O)cc1)=N2`, the Potency entry was “inactive”.

For `CC(C)(C)CC(C)(C)c1ccc(OCCO)cc1`, the Potency entry is “inactive”.

As to `O=C(N[C@@H](c1ccccc1)[C@@H]1CCCCN1)c1cccc(C(F)(F)F)c1Cl`, the Potency was 1.26 µM (active).

With `CCOC(=O)c1ccccc1C`, the Potency result was “inactive”.

Turning to `CC1CC(O)CC(C)(C)C1` (stereo not given), the Potency entry was “inactive”.

For the compound `c1cnc2c(n1)CCCC2`, the Potency entry is “inactive”.

For `Cc1nc2ccccn2c(=O)c1CCN1CCC(C(=O)c2ccc(F)cc2)CC1`, the Potency is 4.36 µM (active).

In the case of `ON(Cc1ccccc1)Cc1ccccc1`, the Potency is 35.6 µM (active).

With `CCC(C)(O)CCC=C(C)C` (stereo not given), the Potency result was “inactive”.

As for `COC(=O)CC(=O)C(C)(C)C`, the Potency result was “inactive”.

`NC(=O)Nc1ccc(Cl)cc1`: the Potency result is “inactive”.

Take `C/C(=N/NC(=O)c1ccncc1)C(=O)O`: the Potency entry was “inactive”.

`C=CC(=O)NCOCC(C)C`: the Potency entry was “inactive”.

For `CCCCN(CCCC)C(=S)SSC(=S)N(CCCC)CCCC`, the Potency is 28 µM (active).

For the compound `C[N+](C)(C)CCOC(N)=O`, the Potency result is “inactive”.

`Cc1oc(C)c(C(=O)Nc2ccccc2)c1C`: the Potency is 56.4 µM (active).

As for `Cc1cc(S(=O)(=O)O)ccc1N=Nc1c(O)ccc2ccccc12`, the Potency was 39.9 µM (active).

Consider `O=S1OCCO1`, for which the Potency result was “inactive”.

In the case of `CC(C)C(=O)O`, the Potency entry is “inactive”.

For the compound `Cn1c(=O)c2c(ncn2CC(=O)O)n(C)c1=O`, the Potency result is “inactive”.

On to `CN1Cc2cc(C(=O)N3CCC(C4CCNCC4)CC3)ccc2N[C@@H](CC(=O)O)C1=O`, for which the Potency result was “inactive”.

For the compound `NC(=O)Cn1c(=O)cc(CCN2CCN(c3nccc4sccc34)CC2)c2ccc(F)cc21`, the Potency is 35.6 µM (active).

`COCc1c(C(C)C)nc(C(C)C)c(/C=C/[C@@H](O)C[C@@H](O)CC(=O)O)c1-c1ccc(F)cc1`: the Potency entry is “inactive”.

On to `CCCCCCOC(=O)CCCCCCCC(=O)OCCCCCC`, for which the Potency entry is “inactive”.

Take `C[N+]1(C)CCC(=C(c2ccccc2)c2ccccc2)CC1`: the Potency is 12.3 µM (active).

Consider `C[C@@H]1C[C@H]2[C@@H]3CCC4=CC(=O)C=C[C@]4(C)[C@@]3(F)[C@@H](O)C[C@]2(C)[C@H]1C(=O)CO`, for which the Potency result was “inactive”.

With `Cc1ccccc1N1C(=O)c2cc(S(N)(=O)=O)c(Cl)cc2NC1C` (stereo not given), the Potency result is “inactive”.

In the case of `CCCCCCCCCCCC(=O)[O][Sn]([CH2]CCC)([CH2]CCC)[O]C(=O)CCCCCCCCCCC`, the Potency entry is “inactive”.

With `CCCCCCCCCOC(C)=O`, the Potency result is “inactive”.

On to `C=CCOC(=O)/C=C\C(=O)OCC=C`, for which the Potency result is “inactive”.

As to `O=C(CCC1CCN(Cc2ccccc2)CC1)c1ccc2c(c1)NCCCC2`, the Potency was 8.71 µM (active).

With `O=C(O)c1cccc(O)c1`, the Potency result was “inactive”.

With `CC(=O)N(c1onc(C)c1C)S(=O)(=O)c1ccc(N)cc1`, the Potency entry was “inactive”.

On to `NC(=O)N(O)[C@@H]1COc2cc(OCc3ccccc3)ccc21`, for which the Potency was 10 µM (active).

As for `CCN(CC)CCNC(=O)c1ccc(NC(C)=O)cc1`, the Potency is 17.4 µM (active).

Regarding `NCC1CCCC(CN)C1` (stereo not given), the Potency was 14.2 µM (active).

Regarding `Cc1cc(OI)c(C(C)C)cc1-c1cc(C(C)C)c(OI)cc1C`, the Potency entry was “inactive”.
